PubChem BioAssay
Activity calls are given as the source filed them.

Legend:
[1] = binders of probe aFSTL3 on microarray, primary screen, stem cell growth factor project, biochemical, small-molecule microarray, fluorescence 635/667 (AID 1064); details: higher = more signal;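 note: measures binding of the biotinylated anti-FSTL3 antibody to printed compounds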
[2] = binders from COS7 lysate, DM2A8 probe, primary screen, torsin A project, cell lysate, small-molecule microarray, fluorescence 635/667 (AID 1065); details: higher = more signal, COS7 lysate expressing mutant human TOR1A
[3] = binders of probe aFGF2 on microarray, primary screen, stem cell growth factor project, biochemical, small-molecule microarray, fluorescence 635/667 (AID 1067); details: higher = more signal;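 note: measures binding of biotinylated aFGF2 protein to printed compounds on slides; z-score merges feature fluorescence and signal-to-noise across triplicate slides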
[4] = binders of probe aFGF10 on microarray, primary screen, stem cell growth factor project, biochemical, small-molecule microarray, fluorescence 635/667 (AID 1071); details: higher = more signal;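 note: score merges 667 nm spot intensity and signal to noise from triplicate slides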
[5] = molecular target: Neurogenic locus notch homolog protein 2 (Homo sapiens) (UniProt Q04721); experiment: Notch2 binders on small-molecule microarrays, primary screen, biochemical, small-molecule microarray, 635 nm fluorescence, stem cell growth factors (AID 1073); details: Notch2 binding, higher = more signal
[6] = molecular target: Pro-neuregulin-1, membrane-bound isoform (Homo sapiens) (UniProt Q02297); experiment: NRG1 binders on small-molecule microarrays, primary screen, psychiatric disease protein project, biochemical, small-molecule microarray, fluorescence 635/667 (AID 1075); details: NRG1 binding, 635 nm fluorescence, higher = more signal;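 note: score combines 667 nm spot fluorescence with signal to noise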
Pro-neuregulin-1, membrane-bound isoform (Homo sapiens), sequence (Q02297 whole entry, looked up, the tested form may be a part, canonical isoform): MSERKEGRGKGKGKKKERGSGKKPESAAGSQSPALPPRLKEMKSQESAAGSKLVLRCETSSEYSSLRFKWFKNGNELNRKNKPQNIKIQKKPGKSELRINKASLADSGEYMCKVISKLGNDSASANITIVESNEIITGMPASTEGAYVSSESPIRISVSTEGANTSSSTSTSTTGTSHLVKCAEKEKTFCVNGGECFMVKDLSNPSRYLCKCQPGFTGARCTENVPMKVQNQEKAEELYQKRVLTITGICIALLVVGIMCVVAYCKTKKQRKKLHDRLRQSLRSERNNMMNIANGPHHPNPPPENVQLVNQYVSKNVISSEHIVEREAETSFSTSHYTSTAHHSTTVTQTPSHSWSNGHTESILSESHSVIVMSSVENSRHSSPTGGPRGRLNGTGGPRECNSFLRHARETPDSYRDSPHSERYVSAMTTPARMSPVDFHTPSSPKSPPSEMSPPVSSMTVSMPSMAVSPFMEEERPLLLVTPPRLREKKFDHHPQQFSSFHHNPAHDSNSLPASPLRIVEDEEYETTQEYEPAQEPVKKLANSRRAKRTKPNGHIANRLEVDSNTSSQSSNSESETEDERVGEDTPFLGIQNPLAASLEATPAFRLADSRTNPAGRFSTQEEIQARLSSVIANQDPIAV

[7] = system: Neuregulin-1 EGF-like domain; experiment: binders of neuregulin-1 EGF-like domain, primary screen, biochemical, small-molecule microarray, 635 nm fluorescence (AID 1081); details: small-molecule microarray binding, higher = more signal;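 note: binding of the protein to compounds printed on small-molecule microarray slides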
[8] = FRG1 promoter luciferase signal modulators, primary screen, FRG1 inhibition for FSHD, cell-based, C2C12 myotubes, firefly/Renilla luciferase, luminescence (AID 1084); details: higher = more signal, called active from +8 up or from −8 down
[9] = binders of probe aFST on microarray, primary screen, stem cell growth factor project, biochemical, small-molecule microarray, fluorescence 635/667 (AID 1086); details: higher = more signal;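 note: score merges 667 nm fluorescence with signal-to-noise of each printed compound spot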
[10] = binders of probe aHhip on microarray, primary screen, stem cell growth factor project, biochemical, small-molecule microarray, fluorescence 635/667 (AID 1087); details: higher = more signal;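 note: score merges spot fluorescence at 667nm with spot signal to noise ratio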
[11] = system: PRMT1 (protein arginine N-methyltransferase 1); experiment: PRMT1 binders on small-molecule microarrays, primary screen, biochemical, small-molecule microarray, 635 nm fluorescence (AID 1088); details: small-molecule microarray binding, higher = more signal;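 note: binding of Prmt1 protein to compounds spotted on small-molecule microarray slides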
[12] = yeast growth modulation, basal conditions, primary screen, YJM789 clinical isolate, OD600, 24 h (AID 1089);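 note: growth of clinical yeast isolate S. cerevisiae YJM 789 seeded 1000 cells per well; test concentration not given here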; details: S. cerevisiae YJM789 growth, higher = more signal, called active from +8 up or from −8 down
[13] = fission yeast growth modulation, primary screen, strain 972, OD600, 24 h, no modulator (AID 1090);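 note: basal condition with compound alone and no growth modifier present; test concentration not given here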; details: S. pombe 972 growth, higher = more signal, called active from +8 up or from −8 down
[14] = S. cerevisiae growth modulation with rapamycin, primary screen, strain BY4716, OD600, 96 h (AID 1091); details: higher = more signal, called active from +8 up or from −8 down; note: test concentration not given here
[15] = molecular target: Torsin-1A-interacting protein 2 (Homo sapiens) (UniProt Q8NFQ8); experiment: LULL1 binders on small-molecule microarray, primary screen, cell lysate, human LULL1 lysate, 635/667 nm fluorescence (AID 1092); details: hLULL1 lysate binding, 635 nm fluorescence, higher = more signal;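 note: probe is lysate of COS7 cells overexpressing human LULL1; score merges per-feature 667 nm fluorescence with signal-to-noise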
Torsin-1A-interacting protein 2 (Homo sapiens), sequence (Q8NFQ8 whole entry, looked up): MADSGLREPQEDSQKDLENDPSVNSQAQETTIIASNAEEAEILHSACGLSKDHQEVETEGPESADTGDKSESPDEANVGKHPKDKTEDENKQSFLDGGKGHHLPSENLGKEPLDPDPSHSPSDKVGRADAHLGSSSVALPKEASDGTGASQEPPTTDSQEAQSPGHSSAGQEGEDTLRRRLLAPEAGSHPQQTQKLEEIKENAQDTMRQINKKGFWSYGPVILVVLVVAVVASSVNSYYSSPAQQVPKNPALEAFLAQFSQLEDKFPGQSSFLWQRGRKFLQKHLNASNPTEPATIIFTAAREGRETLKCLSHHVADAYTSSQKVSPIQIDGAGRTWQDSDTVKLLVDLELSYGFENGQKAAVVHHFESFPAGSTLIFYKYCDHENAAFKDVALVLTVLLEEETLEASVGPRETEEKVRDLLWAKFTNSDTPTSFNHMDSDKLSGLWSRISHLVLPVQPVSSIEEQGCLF

[16] = E. coli growth modulation, two-sided OD650, primary screen, E. coli filamentation project, strain DRC41, 24 h (AID 1093); details: OD650, 24 h, higher = more signal, called active from +8 up or from −8 down;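 note: MC1000 strain lacking acrAB efflux and sulA so SOS filamentation is blocked; test concentration not given here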
[17] = small-molecule microarray binders of probe aLefty2, primary screen, biochemical, biotinylated probe, 635/667 nm fluorescence (AID 1094); details: higher = more signal;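 note: score merges spot fluorescence near 667 nm with spot signal-to-noise ratio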
[18] = system: Noggin (protein binding on small-molecule microarray); experiment: Noggin binders on small-molecule microarray, primary screen, biochemical, 635/667 nm fluorescence (AID 1095); details: 635 nm fluorescence, higher = more signal;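 note: score merges 667 nm feature fluorescence with signal to noise over triplicate slides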
[19] = molecular target: Neurogenic locus notch homolog protein 3 (Homo sapiens) (UniProt Q9UM47); experiment: NOTCH3 binders on small-molecule microarray, primary screen, biochemical, 635/667 nm fluorescence (AID 1096); details: NOTCH3 binding, 635 nm fluorescence, higher = more signal
Neurogenic locus notch homolog protein 3 (Homo sapiens), sequence (Q9UM47 whole entry, looked up): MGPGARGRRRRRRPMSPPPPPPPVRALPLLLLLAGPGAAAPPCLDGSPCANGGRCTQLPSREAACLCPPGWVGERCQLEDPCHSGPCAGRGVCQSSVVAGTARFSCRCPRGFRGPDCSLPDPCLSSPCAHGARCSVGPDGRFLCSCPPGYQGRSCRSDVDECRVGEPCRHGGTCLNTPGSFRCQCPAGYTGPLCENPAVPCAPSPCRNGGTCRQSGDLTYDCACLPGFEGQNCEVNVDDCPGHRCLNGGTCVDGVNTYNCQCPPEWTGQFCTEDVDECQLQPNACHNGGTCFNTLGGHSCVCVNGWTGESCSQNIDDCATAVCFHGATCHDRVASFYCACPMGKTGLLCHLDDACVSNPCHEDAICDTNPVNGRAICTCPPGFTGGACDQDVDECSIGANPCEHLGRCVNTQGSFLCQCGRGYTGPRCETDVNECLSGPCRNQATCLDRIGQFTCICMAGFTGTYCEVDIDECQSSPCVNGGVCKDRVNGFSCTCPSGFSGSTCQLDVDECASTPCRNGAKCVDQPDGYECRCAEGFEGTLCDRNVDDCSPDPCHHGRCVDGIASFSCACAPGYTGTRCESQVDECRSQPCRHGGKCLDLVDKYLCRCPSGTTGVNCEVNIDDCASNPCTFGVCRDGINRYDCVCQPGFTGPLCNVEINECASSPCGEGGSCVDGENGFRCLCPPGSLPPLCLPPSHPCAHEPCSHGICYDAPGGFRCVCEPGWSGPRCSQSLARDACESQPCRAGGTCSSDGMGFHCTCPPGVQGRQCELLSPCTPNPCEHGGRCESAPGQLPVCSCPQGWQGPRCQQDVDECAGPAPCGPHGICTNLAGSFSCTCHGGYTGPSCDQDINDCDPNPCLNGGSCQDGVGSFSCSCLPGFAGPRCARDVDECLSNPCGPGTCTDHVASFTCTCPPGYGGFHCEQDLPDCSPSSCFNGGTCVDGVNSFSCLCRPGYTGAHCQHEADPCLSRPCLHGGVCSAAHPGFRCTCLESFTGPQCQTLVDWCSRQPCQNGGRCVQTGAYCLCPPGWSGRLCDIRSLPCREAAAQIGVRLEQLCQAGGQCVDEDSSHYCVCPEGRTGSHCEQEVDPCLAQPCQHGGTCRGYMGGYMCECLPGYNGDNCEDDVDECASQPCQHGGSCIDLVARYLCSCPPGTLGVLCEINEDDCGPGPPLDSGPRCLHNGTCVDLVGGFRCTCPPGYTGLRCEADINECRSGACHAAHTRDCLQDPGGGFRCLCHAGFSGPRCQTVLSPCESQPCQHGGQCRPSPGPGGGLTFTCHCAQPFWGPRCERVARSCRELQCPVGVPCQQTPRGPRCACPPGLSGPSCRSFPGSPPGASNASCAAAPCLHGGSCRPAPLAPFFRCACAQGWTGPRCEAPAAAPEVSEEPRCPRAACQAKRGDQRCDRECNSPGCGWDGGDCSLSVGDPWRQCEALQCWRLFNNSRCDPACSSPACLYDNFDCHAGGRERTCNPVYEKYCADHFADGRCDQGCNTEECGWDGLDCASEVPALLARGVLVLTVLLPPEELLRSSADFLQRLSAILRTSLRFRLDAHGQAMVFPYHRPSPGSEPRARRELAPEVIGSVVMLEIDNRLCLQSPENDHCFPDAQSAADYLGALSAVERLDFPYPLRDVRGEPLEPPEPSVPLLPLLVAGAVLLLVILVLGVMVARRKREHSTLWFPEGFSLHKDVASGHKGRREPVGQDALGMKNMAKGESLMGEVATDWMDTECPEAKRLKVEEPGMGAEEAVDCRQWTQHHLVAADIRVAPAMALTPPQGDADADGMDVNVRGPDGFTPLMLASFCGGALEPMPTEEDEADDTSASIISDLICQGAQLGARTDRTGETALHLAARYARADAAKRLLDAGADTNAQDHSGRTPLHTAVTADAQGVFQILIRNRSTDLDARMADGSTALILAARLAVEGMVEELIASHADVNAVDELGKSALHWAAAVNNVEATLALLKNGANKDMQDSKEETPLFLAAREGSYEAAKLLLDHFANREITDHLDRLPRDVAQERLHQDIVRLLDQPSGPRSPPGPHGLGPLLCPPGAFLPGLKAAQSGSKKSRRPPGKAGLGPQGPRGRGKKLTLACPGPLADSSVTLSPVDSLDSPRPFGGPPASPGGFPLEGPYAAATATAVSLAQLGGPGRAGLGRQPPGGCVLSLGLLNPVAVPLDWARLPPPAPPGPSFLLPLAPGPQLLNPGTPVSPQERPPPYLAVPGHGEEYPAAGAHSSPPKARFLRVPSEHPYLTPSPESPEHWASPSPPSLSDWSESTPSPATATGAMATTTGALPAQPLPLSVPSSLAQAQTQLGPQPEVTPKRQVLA

[20] = small-molecule microarray binders of probe aEGFR, primary screen, biochemical, biotinylated probe, 635/667 nm fluorescence (AID 1097); details: higher = more signal;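 note: probe is a biotinylated anti-EGFR antibody binding compounds printed on slides; score combines fluorescence near 667 nm and signal to noise of each spot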

| SMILES | composite z-score [1] | composite z-score [2] | composite z-score [3] | composite z-score [4] | composite z-score [5] | composite z-score [6] | composite z-score [7] | z-score [8] | composite z-score [9] | composite z-score [10] | composite z-score [11] | z-score [12] | z-score [13] | z-score [14] | composite z-score [15] | z-score [16] | composite z-score [17] | composite z-score [18] | composite z-score [19] | composite z-score [20] |
| --- | --- | --- | --- | --- | --- | --- | --- | --- | --- | --- | --- | --- | --- | --- | --- | --- | --- | --- | --- | --- |
| O=C(NCc1ccccc1)[C@@H]1c2ccccc2C(=O)N(Cc2ccccc2C(F)(F)F)[C@H]1c1ccc(CO)cc1 | -0.234 | 0.55 | -0.0451 | -0.0459 | -0.927 | 0.48 | 1.25 | -3.23 (inactive) | -0.428 | -0.293 | 1.45 | 0.397 (inactive) | 0.234 (inactive) | -0.0066 (inactive) | 1.83 | 0.479 (inactive) | -0.179 | -0.483 | -0.0406 | -0.212 |
| COc1ccc(CCN2C(=O)[C@@]3(Cc4ccccc42)c2ccccc2C(=O)N(Cc2ccccc2OC)[C@H]3c2ccc(CO)cc2)cc1 | 0.502 | -0.277 | 0.0252 | -0.0162 | -0.779 | -0.634 | -0.322 | -1.01 (inactive) | -0.275 | 0.21 | 0.177 | -0.585 (inactive) | -1.23 (inactive) | -1.42 (inactive) | 1.66 | 0.237 (inactive) | 0.0877 | -1.36 | -0.642 | -0.204 |
| O=C1O[C@H](c2ccccc2)[C@H](c2ccccc2)N2[C@H]1[C@@H](C(=O)Nc1nc3ccccc3s1)[C@]1(C(=O)Nc3ccc(C#CC4(O)CCCCCC4)cc31)[C@H]2c1ccccc1OCCO | -0.411 | 0.0728 | -0.048 | 1.05 | 1.23 | 0.77 | 1.07 | 0.435 (inactive) | 0.492 | -0.0994 | 1.54 | 1.87 (inactive) | 1.91 (inactive) | 3.32 (inactive) | 3.08 | 0.149 (inactive) | -0.118 | 0.971 | 1.06 | -0.0564 |
| CC=CC(O)C1C=CC2C(=O)N(c3ccccc3)C(=O)C2N1Nc1ccccc1F (stereo not given) | 0.968 | 0.0233 | 0.384 | 0.547 | 0.264 | 0.82 | 1.36 | 0.584 (inactive) | 1.07 | 0.0001 | 0.841 | -0.0071 (inactive) | 1.4 (inactive) | 0.741 (inactive) | 3.08 | -0.463 (inactive) | 0.535 | -0.592 | -0.411 | 0.312 |
| COc1ccc([Si](C)(C)[C@@H]2[C@@H](CC(=O)N(CCO)Cc3ccccc3)O[C@]3(C(=O)N(c4ccccc4)c4ccccc43)[C@H]2C)cc1 | -0.337 | 0.326 | -0.0455 | 0.276 | 0.212 | 0.954 | 1 | -2.62 (inactive) | 0.593 | -0.0994 | 1.56 | -0.14 (inactive) | 0.001 (inactive) | 0.842 (inactive) | 2.26 | 1.01 (inactive) | -0.0722 | 1.26 | 1.1 | -0.0512 |
| COCCOC(=O)N1C(=O)[C@@]2(c3cc(C#CCCO)ccc31)[C@H](C(=O)Nc1nc3ccccc3s1)[C@H]1C(=O)O[C@H](c3ccccc3)[C@H](c3ccccc3)N1[C@@H]2c1ccccc1OCCO | -0.224 | 0.53 | 0.0293 | 0.802 | 1.29 | 0.95 | 1.32 | 1.23 (inactive) | 0.745 | 0.153 | 1.54 | 2.53 (inactive) | 1.7 (inactive) | 3.64 (inactive) | 2.81 | -0.0236 (inactive) | -0.116 | 0.6 | 1.09 | -0.0828 |
| C=C(CCCC)/C(=C/C[C@@H](OC(=O)c1ccncc1)c1ccccc1OCCO)c1cnc2ccccc2c1 | -0.5 | 0.517 | 0.165 | 1.17 | 1.33 | 0.611 | 1.04 | -1.53 (inactive) | 0.574 | 0.469 | 1.55 | -0.868 (inactive) | -1.2 (inactive) | 1.65 (inactive) | 1.26 | 0.514 (inactive) | -0.127 | 1.9 | 1.05 | -0.0028 |
| [N-]=[N+]=NCc1ccccc1C[C@]1(C(N)=O)N=C(c2ccc(OCCCO)cc2)O[C@H]1c1ccccc1 | 0.124 | 0.514 | -0.0129 | 0.726 | 0.639 | 1.89 | 1.14 | -3.9 (inactive) | 1.56 | -0.201 | 1.31 | 0.458 (inactive) | -1.74 (inactive) | 2.34 (inactive) | 3.32 | 1.22 (inactive) | 0.158 | -0.593 | 0.859 | -0.02 |
